PubChem BioAssay (NCATS)
Results filed as inconclusive are left out. Where a call stands in place of a potency, no number is given. Values without a mark were called inactive. Calls of active or inactive are those of the source. Calls follow the shape of the dose curve; as a rule, active = well fitted curve in the direction sought with a large enough effect; inconclusive = small, poorly fitted or top-dose-only effect, or another doubt; inactive = no such curve, though single readings can be large; an effect the other way counts as inactive or inconclusive.

What was measured:
[1] = biological target: Cellular tumor antigen p53 (Homo sapiens) (UniProt P04637); assay: Primary qHTS for small molecule compounds that upregulate eGFP-tagged delta133p53alpha (in N-terminal) cells. (AID 2060322); conditions: NCI-H358 eGFP-delta133p53alpha fluorescence, 24 h; activation: stronger effect = higher value; also: nearly all actives have a fitted effect of over 75% in size; also: potency is read from the fitted curve at half-maximal effect;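 as to activation: cells pre-induced with doxycycline then dosed without doxycycline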
Chain of Cellular tumor antigen p53 (Homo sapiens) (P04637 whole entry, looked up): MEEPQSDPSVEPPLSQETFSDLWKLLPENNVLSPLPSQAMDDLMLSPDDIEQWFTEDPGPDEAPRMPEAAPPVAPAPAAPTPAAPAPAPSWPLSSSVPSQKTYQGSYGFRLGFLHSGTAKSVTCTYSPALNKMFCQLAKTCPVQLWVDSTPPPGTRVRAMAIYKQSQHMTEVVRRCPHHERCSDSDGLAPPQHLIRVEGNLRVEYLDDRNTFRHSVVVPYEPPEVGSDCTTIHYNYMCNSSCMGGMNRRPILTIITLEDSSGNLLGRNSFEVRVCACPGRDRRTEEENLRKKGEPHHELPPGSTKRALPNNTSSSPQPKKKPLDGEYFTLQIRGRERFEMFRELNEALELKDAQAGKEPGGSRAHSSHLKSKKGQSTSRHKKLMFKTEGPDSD
In short: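 NCI-H358 cells pre-induced 24 h with 10 ng/ml doxycycline for eGFP-delta133p53alpha, plated dox-free and exposed 24 h at 37C to titrated compounds. Fixed, Hoechst-stained; gated GFP peak intensity by laser scanning cytometry, normalized to DMSO (0%) and 57.5 uM 5-azacytidine (100%).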

[2] = biological target: Aldehyde dehydrogenase, mitochondrial (Homo sapiens) (UniProt P05091); assay: qHTS for Inhibitors of the Aldehyde Dehydrogenase Family (ALDH2) Primary screen (AID 2061308); conditions: ALDH2 enzyme inhibition qHTS, 1536-well; series mostly up to 56 µM; also: nearly all actives have a fitted effect of over 55% in size
[3] = biological target: Retinaldehyde dehydrogenase 3 (Homo sapiens) (UniProt P47895); assay: qHTS for Inhibitors of the Aldehyde Dehydrogenase Family (ALDH1A3) Primary screen (AID 2061315); conditions: ALDH inhibition qHTS; series mostly up to 56 µM

Row | Structure (SMILES) | activation [1] | Potency [2] | Potency [3] | Potency [1] | activity change, negative = inhibition [2] | activity change, negative = inhibition [3]
1 | Nc1nc2c(nc(Br)n2[C@@H]2O[C@@H]3COP(=O)(O)O[C@H]3[C@H]2O)c(=O)[nH]1 | -14.3% | inactive | inactive |  |  | 
2 | CCC(C)CNCC(=O)N1CCC2SC=CC2C1COc1cccc(C)c1 (configuration not stated) | 17.9% | inactive | inactive |  |  | 
3 | COC1CC(O[C@H]2CC[C@@]3(C)C(=CC[C@]4(O)C3[C@H](O)[C@@H](O)[C@]3(C)[C@@H]([C@H](C)O)CC[C@@]34O)C2)OC(C)C1OC1CC(OC)C(OC2CC(OC)C(OC3OC(C)C(OC4OC(CO)C(O)C(O)C4O)C(OC)C3O)C(C)O2)C(C)O1 (some centres not stated) | -4.58% | inactive | inactive |  |  | 
4 | CC(=O)OC1CC2(C)C(CCC(C)C23Cc2c(O)cc(CO)c(C=O)c2O3)C(C)(C)C1O (configuration not stated) | 23.7% | inactive | inactive |  |  | 
5 | Nc1ncnc2c1ncn2CCNCCCCCO | -0.333% | inactive | inactive |  |  | 
6 | CC1(C)CC[C@]2(C(=O)O[C@@H]3O[C@H](CO)[C@@H](O)[C@H](O)[C@H]3O)CC[C@]3(C)C(=CCC4[C@@]5(C)CC[C@H](O[C@H]6O[C@H](CO)[C@@H](O)[C@H](O[C@@H]7O[C@H](CO)[C@@H](O)[C@H](O)[C@H]7O)[C@H]6O)C(C)(C)C5CC[C@]43C)[C@@H]2C1 (some centres not stated) | 15.3% | inactive | inactive |  |  | 
7 | C=C1CC[C@@H]2C(C)(C)CCC[C@@]2(C)[C@@H]1CC/C(=C/C(=O)OC)COC(C)=O | -31.3% | inactive | inactive |  |  | 
8 | CC1(C)CC=C(c2cnc3ccccc3c2)c2cc(C(=O)Nc3ccc(C(=O)O)cc3)ccc21 | 3.34% | inactive | inactive |  |  | 
9 | COC(=O)[C@H](Cc1ccc([N+](=O)[O-])cc1)NC(=O)c1cccc2ccccc12 | 11.5% | inactive | inactive |  |  | 
10 | CC(O)C1CCC2C3CCC4CC(OC5OC(C(=O)O)C(O)C(O)C5O)CCC4(C)C3CCC12C (configuration not stated) | -17% | inactive | inactive |  |  | 
11 | N#Cc1c[nH]c2c(C(=O)N3CCN(CCc4ccc(F)cc4)CC3)cccc12 | -18.8% | inactive | inactive |  |  | 
12 | O=C1NC(Cc2c[nH]c3ccccc23)C(=O)NC1Cc1c[nH]c2ccccc12 (configuration not stated) | 14.5% | inactive | inactive |  |  | 
13 | CCOc1ccc(-n2c(C(C)N(Cc3cccnc3)C(=O)Cc3ccc(F)c(C(F)(F)F)c3)nc3ncccc3c2=O)cc1 (configuration not stated) |  | inactive | inactive | 19 µM (active) |  | 
14 | C=C1C[C@@]23CC[C@@H]4[C@](C)(C(=O)O)CCC[C@@]4(C)C2=CC[C@H]1C3 | 0.763% | inactive | inactive |  |  | 
15 | COc1cc(-c2ccc(O)cc2)c(OC)c(O)c1C1=CC(=O)OC1CC(=O)O (configuration not stated) | 13.7% | inactive | inactive |  |  | 
16 | COc1ccc(CC(=O)NCc2ccccc2-c2ccccc2C(=O)NCCc2cccnc2)cc1 | 0.955% | inactive | inactive |  |  | 
17 | CC(=O)O[C@H]1CC[C@@]2(C)C(CC[C@@H](C)[C@]23Cc2c(O)cc4c(c2O3)CN([C@@H](CCC(=O)O)C(=O)O)C4=O)C1(C)C (some centres not stated) | 0.763% | inactive | inactive |  |  | 
18 | CC(=O)O[C@H]1C[C@@H](O)C(C)(C)C2C[C@@H](OC(C)=O)[C@@]3(C)C4=CCC(C(CO)CC(O)C5OC5(C)C)[C@]4(C)CCC3[C@]21C (some centres not stated) | -9.16% | inactive | inactive |  |  | 
19 | CC(/C=C/C1(O)C(C)(C)CC(O)CC1(C)O)OC1OC(CO)C(O)C(O)C1O (configuration not stated) | -5.34% | inactive | inactive |  |  | 
20 | Cc1cn2cc(C(=O)N(C)CCO)cc(NC3CCOc4cccc(C)c43)c2n1 (configuration not stated) | -10.3% | inactive | inactive |  |  | 

Row | Structure (SMILES) | activation [1] | Potency [2] | Potency [3] | Potency [1] | activity change, negative = inhibition [2] | activity change, negative = inhibition [3]
21 | C[C@@H]1O[C@@H](O[C@H]2[C@H](OC(=O)[C@]34CCC(C)(C)C[C@H]3C3=CCC5[C@@]6(C)C[C@H](O)[C@H](O[C@@H]7O[C@H](CO)[C@@H](O)[C@H](O)[C@H]7O)[C@@](C)(CO)C6[C@H](O)C[C@@]5(C)[C@]3(C)C[C@H]4O)OC[C@H](O)[C@@H]2O)[C@H](O)[C@H](O)[C@H]1O[C@@H]1OC[C@@H](O)[C@H](O[C@H]2OC[C@](O)(CO)[C@H]2O)[C@H]1O (some centres not stated) | 27.7% |  |  |  | 5.31% [at 11.2 µM] | -7.49% [at 11.2 µM]
22 | C=C1C(=O)OC[C@H]2C(C(=O)O)=CC3CC(C)(C)C[C@@]132 (some centres not stated) | 13.4% | inactive | inactive |  |  | 
23 | CC(C)c1cc2c(N3CCN(C4=NCC(C)(C)S4)CC3)ncnc2s1 | 3.67% | inactive | inactive |  |  | 
24 | CC(C)(O)/C=C/CC(C)(O)C1C(O)CC2(C)C3CCC4C(C)(C)C(=O)CCC4(C)C3CCC12C (configuration not stated) | 2.29% | inactive | inactive |  |  | 
25 | CC1(C)C[C@H](O)C[C@@]2(C)[C@H]1[C@H](O)C=C1COC(=O)[C@@]12O | 6.11% | inactive | inactive |  |  | 
26 | C=C(C)C1Cc2cc(C(=O)OC3OC(CO)C(O)C(O)C3O)ccc2O1 (configuration not stated) | 9.92% | inactive | inactive |  |  | 
27 | CC(C)CC(=O)O[C@@H]1OC=C(CO[C@@H]2O[C@H](CO)[C@@H](O)[C@H](O)[C@H]2O)[C@H]2[C@@H]3O[C@H]3[C@@](O)(CO)[C@@H]12 | -3.05% | inactive | inactive |  |  | 
28 | O=C(O)C[C@H]1CCC(=O)[C@@H]1C/C=C\CCOC1OC(CO)C(O)C(O)C1O (some centres not stated) | -3.82% | inactive | inactive |  |  | 
29 | CSCC1OC(n2cnc3c(=O)[nH]cnc32)C(O)C1O (configuration not stated) | -8.4% | inactive | inactive |  |  | 
30 | CC1=C2C(=O)C=C(CO[C@@H]3O[C@H](CO)[C@@H](O)[C@H](O)[C@H]3O)[C@@H]2[C@H]2OC(=O)[C@H](C)[C@@H]2CC1 | -19.6% | inactive | inactive |  |  | 
31 | C=C1/C(=C/C=C2\CCC[C@]3(C)[C@@H]([C@H](C)CC[C@@H](O)C(C)(C)O)CC[C@@H]23)C[C@@H](O)C[C@@H]1O | 10.3% | inactive | inactive |  |  | 
32 | COc1cc2nc(=NC(=O)c3cccnc3)n3c(c2cc1OC)NCC3 | 3.34% | inactive | inactive |  |  | 
33 | COC(=O)C1=COC(OC2OC(CO)C(O)C(O)C2O)C2C1CC(OC(=O)C(O)CC(=O)O)C2C (configuration not stated) | 10.7% | inactive | inactive |  |  | 
34 | CC1CCC2C(C(=O)O)=CC3C(O)C(C)(C)CC123 (configuration not stated) | -0.763% | inactive | inactive |  |  | 
35 | COC(=O)C1=CO[C@@H](O[C@@H]2O[C@H](CO)[C@@H](O)[C@H](O)[C@H]2O)[C@@H]2C(COC(C)=O)=C[C@H](O)[C@H]12 | -14.5% | inactive | inactive |  |  | 
36 | CC(=O)N1CCN(C(=O)Cc2ccc(Nc3ncc(F)c(Nc4ccc(C(=O)Nc5ccccc5Cl)cc4)n3)cc2)CC1 |  | inactive | inactive | 13.5 µM (active) |  | 
37 | CC(=O)[C@H]1CC[C@H]2[C@@H]3CC=C4C[C@@H](OS(=O)(=O)O)CC[C@]4(C)[C@H]3CC[C@]12C | -4.33% | inactive | inactive |  |  | 
38 | CC(=O)C1=C(C)N(c2cccc(C(F)(F)F)c2)C(=O)N[C@H]1c1ccc(C#N)nc1 | -3.67% | inactive | inactive |  |  | 
39 | C[C@@H]1CC[C@]2(C(=O)O[C@@H]3O[C@H](CO[C@@H]4O[C@H](CO)[C@@H](O[C@@H]5O[C@@H](C)[C@H](O)[C@@H](O)[C@H]5O)[C@H](O)[C@H]4O)[C@@H](O)[C@H](O)[C@H]3O)CC[C@]3(C)C(=CCC4[C@@]5(C)C[C@@H](O)[C@H](O)[C@@](C)(CO)C5CC[C@]43C)C2[C@H]1C (some centres not stated) | -19.6% | inactive | inactive |  |  | 
